Fam108B inh: blocks mouse Fam108B hydrolase in RBBP9 counter-screen | recombinant Fam108B, FP-Rh probe fluorescence polarization | inhibition, % at 9.51 µM | 0.33% of 300,000 active;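 active = inhibition above the screen mean inhibition plus 3 SD, computed separately per campaign, cut at about 18% in these data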;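 note: inhibitors lower polarization as less probe binds the enzyme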
PP5 primary: inhibitors of human protein phosphatase 5 (PP5) | AID 1987 | 0.18% of 320,000 active | inhibition, % at 6.7 µM | purified PP5c, OMFP substrate fluorescence;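 active = inhibition above the campaign's mean inhibition across all tested compounds plus 3 SD, cut at about 9.5% in these data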;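 note: 0% = DMSO only and 100% = 100 µM cantharidin control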
LYPLA2 inh: blocks human lysophospholipase 2, a PME1 counter-screen. O95372. inhibition, % at 5.9 µM. 0.38% of 320,000 active. AID 2177. recombinant LYPLA2, FP-Rh probe fluorescence polarization;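 active = inhibition above the screen-wide mean plus 3 SD, limit set per campaign, cut at about 26% in these data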;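 note: 0% = LYPLA2 with DMSO and 100% = wells lacking LYPLA2 enzyme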
PME-1 primary: blocks human protein phosphatase methylesterase 1 | Q9Y570 | recombinant PME-1, FP-Rh probe fluorescence polarization | inhibition, % at 5.9 µM | 0.53% of 320,000 active | AID 2130;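 active = inhibition above the campaign mean of all compounds plus 3 SD, cut at about 26% in these data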;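 note: competitive labeling of PME-1 active site by serine hydrolase directed probe; 0% = PME-1 with DMSO and 100% = wells lacking PME-1 enzyme; inhibitors block probe labeling so polarization falls and inhibition rises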
PP1 inh: counter-screen for PP5 inhibitors: inhibitors of human PP1-alpha; P62136; purified PP1alpha, OMFP fluorescence; inhibition, % at 6.7 µM; 0.9% of 320,000 active;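 active = inhibition above the mean inhibition of all tested compounds plus 3 SD, computed separately for each screening campaign, cut at about 15% in these data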
Target sequence (P62136 whole entry, looked up): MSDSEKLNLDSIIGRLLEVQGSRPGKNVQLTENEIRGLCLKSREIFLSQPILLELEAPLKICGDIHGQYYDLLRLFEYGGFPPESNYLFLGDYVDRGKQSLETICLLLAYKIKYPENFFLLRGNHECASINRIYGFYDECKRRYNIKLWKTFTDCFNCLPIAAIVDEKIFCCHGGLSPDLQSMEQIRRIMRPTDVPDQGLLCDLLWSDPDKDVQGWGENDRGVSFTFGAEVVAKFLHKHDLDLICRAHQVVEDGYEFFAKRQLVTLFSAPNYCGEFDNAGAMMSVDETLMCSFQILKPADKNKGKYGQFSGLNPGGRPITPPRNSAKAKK
LYPLA1 counter: blocks human lysophospholipase 1, a PME1 counter-screen; O75608; recombinant LYPLA1, FP-Rh probe fluorescence polarization; inhibition, % at 5.9 µM; 0.16% of 320,000 active; AID 2174;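 active = inhibition above the mean of all tested compounds plus 3 SD, set per campaign, cut at about 14% in these data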;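 note: inhibitors block serine hydrolase probe labeling of LYPLA1 so polarization falls; 0% = enzyme with DMSO and 100% = wells lacking LYPLA1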
Target sequence (O75608 whole entry, looked up): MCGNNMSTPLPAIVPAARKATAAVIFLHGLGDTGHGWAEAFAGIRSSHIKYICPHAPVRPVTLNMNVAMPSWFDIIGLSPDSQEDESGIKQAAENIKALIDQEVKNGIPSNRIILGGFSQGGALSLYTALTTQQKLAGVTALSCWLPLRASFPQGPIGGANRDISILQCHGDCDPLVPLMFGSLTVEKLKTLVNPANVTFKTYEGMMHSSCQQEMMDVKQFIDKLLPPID
PP1 confirm: human PP1 phosphatase inhibition, confirmation; shares compounds with PP1 inh; purified PP1alpha, OMFP substrate fluorescence; inhibition, % at 6.7 µM; 52% of 1,900 active; AID 2358;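 active = mean PP1 inhibition above a set limit taken from the earlier primary screen, cut at about 15% in these data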
PP5 inh counter: counter-screen for PP1 inhibitors: human PP5 phosphatase inhibition. shares compounds with PP1 inh. 4% of 1,900 active. AID 2360. inhibition, % at 6.7 µM. purified PP5c, OMFP fluorescence;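 active = mean PP5 inhibition over triplicate wells above about 9.5% taken from the earlier PP1 screen, limit read from the data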
* hit, by the source's call. An excerpt weighted towards active compounds, which were near 1.8% of everything screened.

Screening CC[C@H](C)[C@@H](C(=O)NCCCCCCCCCCC(=O)N1CCN(C(=O)OC(C)(C)C)CC1)n1cc(CCCCCNC(=O)OC(C)(C)C)nn1 returned Fam108B inh 4.9, PP5 primary 5.3, LYPLA2 inh -9.1, PME-1 primary -3.7, PP1 inh 0.3 and LYPLA1 counter 0.8.
Screening O=c1c2ccccc2ncn1-c1ccc([N+](=O)[O-])cc1[N+](=O)[O-] returned Fam108B inh -7.1, PP5 primary 2.0, LYPLA2 inh 8.1, PME-1 primary -1.3, PP1 inh 1.1 and LYPLA1 counter -1.3.
Screening CC1(c2ccc(Cl)cc2)NC(=O)N(CC(=O)Nc2ccc(N3CCCCC3)cc2)C1=O (stereo unspecified) returned Fam108B inh 1.0, PP5 primary -2.2, LYPLA2 inh -1.3, PME-1 primary -4.8, PP1 inh 38.9*, LYPLA1 counter 0.1, PP1 confirm 3.8 and PP5 inh counter -2.2.
COC(=O)C1=C(CSc2nc3c(cc2C#N)CN(C)CC3)OC(N)=C(C#N)C1c1ccc(F)cc1 (stereo unspecified) was read as Fam108B inh 5.1, PP5 primary 4.6, LYPLA2 inh 10.0, PME-1 primary 2.7, PP1 inh 18.5*, LYPLA1 counter -1.4, PP1 confirm 4.7 and PP5 inh counter 5.1.
For CCn1c(=O)c(C(=O)Nc2ncccc2C)c(O)c2ccccc21 the results were Fam108B inh -6.4, PP5 primary -1.5, LYPLA2 inh -1.0, PME-1 primary -2.4, PP1 inh 21.3*, LYPLA1 counter -4.3, PP1 confirm 25.4* and PP5 inh counter -1.3.
Screening CCN(CC)S(=O)(=O)c1ccc(C(=O)Nc2nnc(NC(=S)Nc3ccccc3)s2)cc1 returned Fam108B inh 16.7, PP5 primary 3.8, LYPLA2 inh -23.8, PME-1 primary 16.5, PP1 inh 42.7*, LYPLA1 counter -18.1, PP1 confirm 28.9* and PP5 inh counter 0.9.
For Cc1cccc(N2CCN(C(=O)Cc3ccc(-n4c(=O)[nH]c5ccsc5c4=O)cc3)CC2C)c1 (stereo unspecified) the results were Fam108B inh 1.8, PP5 primary -2.3, LYPLA2 inh 11.2, PME-1 primary 1.1, PP1 inh -7.0 and LYPLA1 counter -1.5.
For O=C(O)C1C2CCC(O2)C1C(=O)NCc1ccc(Cl)cc1 (stereo unspecified) the results were Fam108B inh 2.6, PP5 primary 48.5*, LYPLA2 inh -5.5, PME-1 primary -4.5, PP1 inh 32.2*, LYPLA1 counter -0.2, PP1 confirm 16.7* and PP5 inh counter 31.6*.
`Cc1cccc(N2CCN(C(=O)CC(NC(=O)c3ccccc3)c3ccccc3)CC2C)c1` (stereo unspecified) gave Fam108B inh -2.7, PP5 primary 2.6, LYPLA2 inh 0.8, PME-1 primary -3.3, PP1 inh 19.8*, LYPLA1 counter 1.5, PP1 confirm -1.6 and PP5 inh counter -3.3.
O=C(NCCCO)C(=O)Nc1cc2c3c(c1)CCC(=O)N3CCC2 was read as Fam108B inh -1.0, PP5 primary 2.1, LYPLA2 inh -7.6, PME-1 primary 0.0, PP1 inh 6.9 and LYPLA1 counter -3.2.
`O=C(O)C1C2CCC(O2)C1C(=O)Nc1ccccc1Br` (stereo unspecified) gave Fam108B inh -0.4, PP5 primary 68.4*, LYPLA2 inh -0.2, PME-1 primary -4.8, PP1 inh 68.4*, LYPLA1 counter 0.1, PP1 confirm 25.1* and PP5 inh counter 32.5*.
For CCOC(=O)Oc1c(OC)cc(C(=O)O[C@@H]2C[C@@H]3CN4CCc5c([nH]c6cc(OC)ccc56)[C@H]4C[C@@H]3[C@H](C(=O)OC)[C@H]2OC)cc1OC the results were Fam108B inh 8.4, PP5 primary -9.2, LYPLA2 inh -2.2, PME-1 primary 0.7, PP1 inh 19.5*, LYPLA1 counter -5.4, PP1 confirm -0.4 and PP5 inh counter 4.6.
For CCN(CC)S(=O)(=O)c1ccc(=O)n(CC(=O)N2CCCc3cc(C)ccc32)c1 the results were PP5 primary -0.7, LYPLA2 inh 3.9, PME-1 primary 10.0, PP1 inh 1.2 and LYPLA1 counter -2.2.
Screening Fc1ccc(CNC(=S)NC2CCCCCC2)cc1 returned Fam108B inh 0.1, PP5 primary 1.9, LYPLA2 inh 0.0, PME-1 primary 0.7, PP1 inh -0.5 and LYPLA1 counter -3.3.
`O=C(COc1ccc(/C=N/NC(=O)c2ccc(O)cc2)cc1)Nc1cccc([N+](=O)[O-])c1` gave Fam108B inh -51.2, PP5 primary 0.1, LYPLA2 inh -103.8, PME-1 primary -82.1, PP1 inh 26.7*, LYPLA1 counter -31.9, PP1 confirm 25.8* and PP5 inh counter -2.4.
Screening Cc1cc(C)c2nc(N3CCCC(C(=O)NC4CCCC4)C3)sc2c1 (stereo unspecified) returned Fam108B inh -0.1, PP5 primary -1.6, LYPLA2 inh -6.4, PME-1 primary -0.5, PP1 inh 0.3 and LYPLA1 counter -3.0.
S=C(NC1CCCC1)N1CCOCC1 was read as Fam108B inh -1.9, PP5 primary -0.1, LYPLA2 inh 2.2, PME-1 primary -6.8, PP1 inh -1.4 and LYPLA1 counter -0.1.
Screening CSc1ccc(NC(=O)NCc2ccccc2)cc1 returned Fam108B inh -3.2, PP5 primary 1.8, LYPLA2 inh 3.6, PME-1 primary 4.4, PP1 inh -0.5 and LYPLA1 counter 2.1.
O=C1Nc2ccccc2/C1=C/c1cnc(-c2ccccc2)[nH]1 was read as Fam108B inh -6.1, PP5 primary 2.1, LYPLA2 inh 2.0, PME-1 primary 12.6, PP1 inh 34.5*, LYPLA1 counter 0.3, PP1 confirm 34.9* and PP5 inh counter -1.3.
`Cc1ccc(CN2C(=O)C(CC(C)C)Nc3ncnc(N4CCN(c5ccccn5)CC4)c32)cc1` (stereo unspecified) gave Fam108B inh -0.8, PP5 primary 2.3, LYPLA2 inh 1.9, PME-1 primary 2.3, PP1 inh 6.8 and LYPLA1 counter -2.3.
CCOC(=O)c1cc(-c2ccccc2)sc1NC(=O)COC(=O)c1cccc(S(N)(=O)=O)c1 was read as Fam108B inh -4.9, PP5 primary 0.3, LYPLA2 inh -8.1, PME-1 primary -16.5, PP1 inh 19.2*, LYPLA1 counter -4.2, PP1 confirm 30.5* and PP5 inh counter -4.0.
`Cc1ccc(S(=O)(=O)N2CCN(C(=O)COC(=O)c3ccc(Cl)nc3)CC2)c(C)c1` gave PP5 primary -0.4, LYPLA2 inh 3.4, PME-1 primary 7.5, PP1 inh -4.7 and LYPLA1 counter -0.7.
Screening COc1cccc2c(=O)c3cccc(N)c3[nH]c12 returned Fam108B inh 12.4, PP5 primary 1.1, LYPLA2 inh -8.0, PME-1 primary 13.0, PP1 inh 19.9*, LYPLA1 counter -6.5, PP1 confirm 19.1* and PP5 inh counter 12.8*.

Screening data (PubChem BioAssay)
